Hits are enriched below; roughly 3.2% of the tested compounds scored in any of these assays.
Ecoli rRNA inh: inhibits bacterial ribosomal RNA function over humanized ribosomes; E. coli WT GFP vs humanized-ribosome RFP mutants, fluorescence, 24 h; stronger effect = lower value; DMSO median 0, no signal -100; GFP signal change (wild-type ribosome), % (concentration not given with the values); hit rate 1.6% among 350,000; AID 720706;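 active = significant combined selectivity score with lowered wild-type GFP, culture density cut under 30%, mutant RFP and density less affected; inactive = any of these conditions unmet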
GSIS activator: primary screen for activators of insulin secretion dependent on glucose, INS-1E cells, GLuc reporter luminescence; hit rate 0.61% among 370,000; activation, % at 16.6 µM; INS-1E GLuc reporter insulin secretion, 2-3 h;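 active = lowest replicate activation of at least 40%, so every replicate reaches that level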;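 note: 0% = median of neutral control wells and 100% = median of IBMX positive control wells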
PGC1a acetyl inh: modulators of PGC1a acetylation; U2OS PGC1a acetylation, AlphaScreen anti-acetyl-lysine; with virally co-expressed GCN5 acetyltransferase; inhibition, % at 15.6 µM; hit rate 0.17% among 350,000;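 active = every replicate shows inhibition of at least 40%; inconclusive = mean inhibition at least 40% but some replicate below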;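 note: 0% = neutral control wells and 100% = positive control wells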
CaV13 FRET inh: Disruptors of the CACNA1D IQ motif to Ca2+-dependent inactivation inhibitor domain association, primary screening, Förster resonance energy transfer in intact living … | hit rate 0.098% among 340,000 | HEK cells, CFP/YFP FRET ICDI-IQ, plate reader, 10 min; percent FRET-ratio fall versus neutral wells | inhibition, % at 12.3 µM | AID 743397;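 active = mean replicate inhibition of at least 30% and at least 1% of replicates passing that level; inconclusive = only one of the two criteria is met; inactive = neither criterion is met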;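 note: 0% = median of the neutral control wells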
ERAP1 inh: inhibitors of human ERAP1 aminopeptidase | Q9NZ08 | recombinant ERAP1, Leu-AMC fluorescence, 60 min | inhibition, % at 10.7 µM | hit rate 0.15% among 340,000 | AID 652197;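 active = mean replicate inhibition of at least 30%, or all replicates individually reaching that 30% level; inactive = mean below 30% and not every replicate reaching it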;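 note: 0% = neutral control wells and 100% = L-leucinethiol positive control wells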
Target sequence (Q9NZ08 whole entry, looked up): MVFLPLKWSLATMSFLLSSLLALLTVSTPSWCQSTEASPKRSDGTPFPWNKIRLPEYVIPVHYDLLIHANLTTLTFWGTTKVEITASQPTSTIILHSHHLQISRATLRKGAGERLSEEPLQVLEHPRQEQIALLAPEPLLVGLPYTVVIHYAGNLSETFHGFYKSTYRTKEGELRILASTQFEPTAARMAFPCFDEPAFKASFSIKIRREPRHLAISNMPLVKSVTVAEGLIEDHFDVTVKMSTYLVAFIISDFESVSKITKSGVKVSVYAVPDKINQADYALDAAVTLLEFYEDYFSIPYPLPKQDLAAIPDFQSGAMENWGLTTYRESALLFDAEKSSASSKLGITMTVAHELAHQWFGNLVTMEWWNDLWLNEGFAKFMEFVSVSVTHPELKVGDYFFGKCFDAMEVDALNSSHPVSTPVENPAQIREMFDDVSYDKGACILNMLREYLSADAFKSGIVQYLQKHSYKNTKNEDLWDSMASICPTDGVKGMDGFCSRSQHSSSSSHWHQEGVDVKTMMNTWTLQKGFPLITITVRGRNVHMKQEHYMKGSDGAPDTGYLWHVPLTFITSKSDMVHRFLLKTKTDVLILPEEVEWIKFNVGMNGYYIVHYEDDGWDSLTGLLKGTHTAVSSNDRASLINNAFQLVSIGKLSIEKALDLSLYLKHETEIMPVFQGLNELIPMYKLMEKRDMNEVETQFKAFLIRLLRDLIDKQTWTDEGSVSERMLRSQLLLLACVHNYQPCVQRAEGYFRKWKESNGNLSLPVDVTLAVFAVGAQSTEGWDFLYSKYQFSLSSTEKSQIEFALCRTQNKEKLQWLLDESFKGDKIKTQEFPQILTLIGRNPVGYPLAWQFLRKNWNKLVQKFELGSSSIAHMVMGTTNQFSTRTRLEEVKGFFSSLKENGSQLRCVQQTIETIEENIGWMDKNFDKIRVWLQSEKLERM
DENV2 CPE: inhibitors of DENV2 cytopathic effect | CPE inhibition, % at 9.99 µM | hit rate 1.7% among 350,000 | DENV2-infected cells, cytopathic effect rescue, plate reader; in the data active = CPE inhibition above about 20%, passing the limit was not always enough; inconclusive = no clear call, values can overlap the other calls; tested in BHK-21 cells;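 note: 0% = median of neutral control wells and 100% = median of positive control wells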
C2C12 COX5a inh: C2C12 myotube COX5a expression inhibition; shares compounds with PGC1a acetyl inh; C2C12 myotubes PGC-1a adenovirus, COX5a qPCR; maximal activity, %; 45 tested, under 10 active; AID 743461;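 active = fitted dose curve reaching 40% activity at or below the highest valid dose tested; inconclusive = flat fit between 30% and 70%, or an unusable fit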
AID743468: change in PGC-1a target gene PDK4 expression, dose response, C2C12 myotubes, RT-qPCR, cherry-pick; 45 tested, under 10 active; AID 743468; PGC-1a adenovirus, PDK4 mRNA qPCR; shares compounds with PGC1a acetyl inh; PDK4 expression increase, % at 19.5 µM;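 active = fitted curve reaching a 40% PDK4 expression rise at or below the top valid tested dose; inconclusive = no clear call, values can overlap the other calls; inactive = the rest, including shifts the wrong way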
AID977621: wild-type E. coli growth inhibition versus H69 humanized strain – H69 mutant RFP, wild-type GFP, cherry-pick, dose response; 1,900 tested, under 10 active; activity change, negative = inhibition at 50 µM; fluorescence, 24 h; AID 977621; shares compounds with Ecoli rRNA inh;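 active = Wild-type ribosome reporter drop at least double the humanized mutant ribosome reporter drop, growth loss under a set limit; inconclusive = no clear call, values can overlap the other calls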;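 note: wild-type GFP and H69 mutant RFP strains grown together 50/50 in each well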
AID977628: E. coli growth inhibition, wild-type GFP versus h24 humanized RFP strain, dose response, h24 mutant RFP vs wild-type GFP, cherry-pick | E. coli WT GFP strain growth, fluorescence, 24 h | shares compounds with Ecoli rRNA inh | 1,900 tested, under 10 active | activity change, negative = inhibition at 50 µM;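 active = compound lowering the normal-ribosome reporter at least twice as much as the humanized-ribosome reporter, growth loss under a set limit; inconclusive = no clear call, values can overlap the other calls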;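 note: wild-type GFP and h24 humanized RFP strains co-cultured 1 to 1 per well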
* marks the source's active call; other numbers are inactive results; ? = inconclusive; . = no result given.

SMILES | Ecoli rRNA inh | GSIS activator | PGC1a acetyl inh | CaV13 FRET inh | ERAP1 inh | DENV2 CPE | AID977628 | others
Cc1cccc(N2CCN(Cc3nc(-c4ccc(F)cc4F)oc3C)CC2)n1 | -34* | -33 | 3 | -4 | -2 | -5 | -19 | AID977621=-12
CCOC(=O)c1cc(=O)n2[nH]c(-c3ccc(C)cc3)cc2n1 | . | . | 8 | . | . | . | .
C#CCN(C[C@@H]1[C@@H](OC(=O)NCCCCCC)[C@@H](OC(=O)NCCCCCC)Cn2c(=O)ccc(=O)n21)S(=O)(=O)c1ccc(C)cc1 | -1 | -10 | 92* | -7 | 0 | -4 | . | C2C12 COX5a inh=-39;AID743468=88*
COc1ccc(-c2cc(C(=O)N3CCc4ccccc4C3)no2)cc1 | -26* | -4 | -1 | 5 | -1 | 6 | . | AID977621=-5
Cc1ccc(C2=C(O)c3ccccc3C(=O)C2=O)cc1 | -9 | -10 | -8 | -4 | 5 | 3 | .
C=CCn1c(C)cc(C(=O)COC(=O)CNC(=O)c2ccccc2)c1C | -24* | -14 | . | -2 | -1 | -1 | . | AID977621=-7.8
CCCC#Cc1cnc2c(c1)C(=O)N([C@H](C)CO)C[C@@H](C)[C@H](CN(C)C)O2 | 6 | 16 | -3 | . | 5 | 4 | .
COc1ccc(Nc2ncnc3ccccc23)cc1 | . | . | 15 | . | . | . | .
O=C(Nc1ccc2c(c1)OCO2)c1cccc(S(=O)(=O)N2CCCC2)c1 | -14* | -4 | -15 | -7 | 0 | -5 | . | AID977621=?
Cc1cc(C)c(OCC(=O)OCC(=O)N2CCc3ccccc3C2)c(C)c1 | -16* | 12 | . | -6 | -6 | 8 | -9.6
C[C@@H]1CCCCO[C@@H](CN(C)C)[C@@H](C)CN([C@H](C)CO)C(=O)c2cc(NC(=O)Nc3cccc4ccccc34)ccc2O1 | 1 | 9 | 0 | . | -3 | 8 | ? | AID977621=-3.9
CC(C)N1C(=O)N(c2ccc(Cl)cc2)C(C)(O)CC1(C)C (stereo unspecified) | 11 | 3 | -1 | -12 | 0 | 4 | .
COc1ccc(NS(=O)(=O)c2cc(NC(=O)CNC(=O)c3cccc(OC)c3)ccc2C)cc1 | -25* | -13 | 17 | . | -5 | . | . | AID977621=-16
CCNc1nc(NCC)n2c(SCC(=O)NC34CC5CC(CC(C5)C3)C4)nnc2n1 | . | -8 | . | -4 | . | . | .
CCn1c(Cc2ccccc2)n[nH]c1=S | 11 | . | 8 | -16 | . | ? | .
COCC(=O)Nc1ccc2c(c1)C(=O)N(C)C[C@H](OC)[C@H](C)CN(CC1CC1)[C@@H](C)CO2 | 3 | 15 | 17 | . | -2 | 0 | .
CCCC1(C(=O)O)NC(c2ccccc2O)C2C(=O)N(Cc3ccccc3)C(=O)C21 (stereo unspecified) | 15 | 0 | 2 | -8 | 2 | -2 | .
OC(COc1ccccc1)CN(Cc1ccccc1)CC(O)COc1ccccc1 (stereo unspecified) | -43 | -25 | -19 | -9 | 1 | 6 | .
CCn1ncc(/C=C/C(=O)Nc2c(C)nn(CC)c2C)c1C | . | 3 | -38 | -5 | . | . | .
O=C(c1cccnc1)N1CC2(C1)[C@H](c1ccccc1)[C@@H](CO)N2Cc1cccnc1 | 1 | 0 | . | . | 1 | -5 | .
C[C@H]1CN([C@@H](C)CO)C(=O)c2c(c3ccccc3n2C)-c2ccccc2CO[C@@H]1CN(C)Cc1ccccc1 | -42* | -20 | -10 | . | 4 | -8 | ? | AID977621=?
Cc1ccc(S[C@@H](CCN2CC[C@H](C)CCC2=O)c2ccccc2)cc1 | -28 | -41 | . | -5 | 3 | -1 | .
S=C(c1cn(Cc2ccc(Br)cc2)c2ccccc12)N1CCOCC1 | . | -3 | -21 | -5 | . | . | .
CCCC#Cc1cnc2c(c1)C(=O)N([C@@H](C)CO)C[C@@H](C)[C@H](CN(C)C(=O)Nc1ccc(OC)cc1)O2 | 0 | 10 | 2 | . | 3 | -4 | .
Cc1ccc(S(=O)(=O)Nc2ccc3c(c2)C(=O)N([C@H](C)CO)C[C@@H](C)[C@H](CN(C)C(=O)Nc2cccc4ccccc24)O3)cc1 | 1 | -8 | 12 | . | . | . | .
SMILES | Ecoli rRNA inh | GSIS activator | PGC1a acetyl inh | CaV13 FRET inh | ERAP1 inh | DENV2 CPE | AID977628 | others
CC(=O)Nc1ccc(OCc2nnc(-c3ccccc3)o2)cc1 | -23* | -4 | . | -4 | 1 | -1 | -17 | AID977621=?
CCOC(=O)CCSc1n[nH]c(=S)s1 | -21* | . | . | -5 | 4 | -5 | -2.7 | AID977621=-14
O=c1c2cc(Br)ccc2[nH]c(=S)n1Cc1ccccc1 | -36* | -10 | -2 | -20 | -1 | 0 | . | AID977621=-6.2
COc1ccc(Nc2oc(-c3ccc(Cl)cc3)nc2C#N)cc1 | . | . | -7 | -4 | . | . | .
O=C(Nc1nc(-c2ccc3ccccc3c2)cs1)C1CCN(S(=O)(=O)c2cccs2)CC1 | -15* | 17 | . | -2 | -1 | -2 | -1.9 | AID977621=-3.7
CN1c2ccc(C#Cc3ccccc3)cc2[C@H]2[C@H](CCN2S(=O)(=O)c2ccccc2F)[C@H]1CO | 5 | -2 | . | . | . | . | .
CC(=O)c1cccc(NC(=O)COC(=O)CCC(=O)c2ccc(F)cc2)c1 | -17* | . | -1 | -10 | 0 | -5 | . | AID977621=-1.8
O=C(N[C@H]1C=C[C@@H](CC(=O)N2CCOCC2)O[C@H]1CO)c1cccc(F)c1 | 4 | 8 | -4 | . | 0 | ? | .
CC(C)NC(=O)N(C)C[C@@H]1Oc2ncc(-c3cncnc3)cc2C(=O)N([C@@H](C)CO)C[C@H]1C | 7 | 26 | 5 | . | . | -1 | .
C[C@@H]1CN([C@H](C)CO)C(=O)c2cc(-c3ccc(F)cc3)cnc2O[C@H]1CN(C)C(=O)NC1CCCC1 | 0 | 5 | 2 | . | 0 | 1 | .
